Results filed as inconclusive are left out. Active and inactive are the calls of the source. The call rests on the fitted dose curve; in most records, active means well fitted curve in the direction sought with a large enough effect; inconclusive means small, poorly fitted or top-dose-only effect, or another doubt; inactive means no such curve, though single readings can be large; an effect the other way counts as inactive or inconclusive.
Tests used:
[1] = Quantitative highthroughput screen to assess conditional lethalithy of NOMO1 cells grown in RPMI1640 with untreated serum (RPMI+s) (AID 1963876); conditions: NOMO1 AML cells in RPMI+serum, CellTiter-Glo viability, 48 h; series mostly up to 45.8 µM; further: nearly all actives have a fitted effect of over 35% in size;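 on viability: 100% = DMSO wells and 0% = empty wells without cells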
Outline: (§1)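 Each medium arm—HPLM with 10% dialyzed FBS, or RPMI1640 with 5 mM glucose and 10% untreated or dialyzed FBS—was screened against an 11-point, 3-fold compound titration for 48 h at 37 °C, with CellTiter-Glo luminescence as endpoint.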

[2] = Quantitative highthroughput screen to assess conditional lethalithy of NOMO1 cells grown in RPMI1640 with dialyzed fetal bovine serum (RPMI+ds) (AID 1963877); conditions: NOMO1 in RPMI+dialyzed FBS viability, ATP luminescence, 48 h; series mostly up to 45.8 µM; further: nearly all actives have a fitted effect of over 30% in size;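 on viability: 100% = DMSO control wells and 0% = empty wells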
Outline: as §1

[3] = Quantitative highthroughput screen to assess conditional lethalithy of P12 Ichikawa cells grown in Human Plasma-Like Medium with dialyzed fetal bovine serum (HPLM+ds) (AID 1963879); conditions: ATP luminescence, 48 h; Potency: viability; series mostly up to 45.8 µM; further: nearly all actives have a fitted effect of over 35% in size
Outline: as §1

[4] = Quantitative highthroughput screen to assess conditional lethalithy of P12 Ichikawa cells grown in RPMI1640 with dialyzed fetal bovine serum (RPMI+ds) (AID 1963880); conditions: ATP luminescence, 48 h; Potency: P12-Ichikawa viability; series mostly up to 45.8 µM; further: nearly all actives have a fitted effect of over 35% in size;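 on viability: 100% = DMSO wells and 0% = empty wells on each plate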
Outline: as §1

[5] = Quantitative highthroughput screen to assess conditional lethalithy of P12 Ichikawa cells grown in RPMI1640 with untreated serum (RPMI+s) (AID 1963881); conditions: ATP luminescence, 48 h; Potency: viability; series mostly up to 45.8 µM; further: nearly all actives have a fitted effect of over 35% in size;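 on viability: 100% = DMSO wells and 0% = empty wells without cells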
Outline: as §1

[6] = Cellular viability qHTS for adrenocortical cancer (ACC) cell line SW-13 (AID 1963989); conditions: SW-13 ACC cells viability, CellTiter-Glo, 48 h; activity (max response): active compounds read low; further: nearly all actives have a fitted effect of over 65% in size;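 on activity (max response): cells grown in serum-free medium with ITS supplement; on the % scale 0 is the no-effect control and ±100 the full control effect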
Outline: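 SW-13 cells in ITS-supplemented serum-free DMEM were plated overnight, then exposed for 48 h at 37C to compound titrations (up to 46 uM final). Viability was read by CellTiter-Glo luminescence; four-parameter logistic fits gave IC50 and efficacy.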

[7] = Cellular viability qHTS for adrenocortical cancer (ACC) cell line NCI-H295R (AID 1963990); conditions: CellTiter-Glo ATP luminescence, 48 h; series mostly up to 46.1 µM; further: nearly all actives have a fitted effect of over 60% in size
Outline: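 Luminescent ATP read-out (CellTiter-Glo, 20 min RT) after 48 h drug exposure of NCI-H295R cells; a titration up to 46 uM final. Data normalized to doxorubicin (100% inhibition) and DMSO (0%); 4-parameter fit gives IC50, max response.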

[8] = Quantitative highthroughput screen to assess conditional lethalithy of SEM cells grown in Human Plasma-Like Medium with dialyzed fetal bovine serum (HPLM+ds) (AID 1963882); conditions: SEM B-ALL cells in HPLM+ds, CellTiter-Glo viability, 48 h; series mostly up to 45.8 µM; further: nearly all actives have a fitted effect of over 35% in size
Outline: as §1

[9] = Quantitative highthroughput screen to assess conditional lethalithy of SEM cells grown in RPMI1640 with dialyzed fetal bovine serum (RPMI+ds) (AID 1963884); conditions: SEM B-ALL cells, RPMI+dialyzed FBS, CellTiter-Glo viability, 48 h; series mostly up to 45.8 µM; further: nearly all actives have a fitted effect of over 35% in size;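 on viability: 100% = DMSO control wells and 0% = empty wells without cells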
Outline: as §1

[10] = Quantitative highthroughput screen to assess conditional lethalithy of SEM cells grown in RPMI1640 with unreated serum (RPMI+s) (AID 1963883); conditions: SEM B-ALL cells, CellTiter-Glo viability, 48 h; series mostly up to 45.8 µM; further: nearly all actives have a fitted effect of over 35% in size;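 on viability: 100% = DMSO wells and 0% = empty wells without cells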
Outline: as §1
Potency means the concentration at half of the fitted maximal effect.

Cc1cncc2cccc(S(=O)(=O)N3CCCN(C(=O)CN)C[C@@H]3C)c12
active: Potency [1] 5.9 µM | Potency [2] 4.18 µM | Potency [3] 5.26 µM | Potency [4] 6.62 µM | Potency [5] 6.62 µM
inactive: activity (max response) [6] -18.3% | Potency [7]

CC[C@H](CO)Nc1nc(NCc2ccccc2)c2ncn(C(C)C)c2n1
active: Potency [7] 31.6 µM
inactive: Potency [1] | Potency [2] | Potency [4] | Potency [5] | Potency [8]

COC1=C(OC)C(=O)C(CC=C(C)CCC=C(C)CCC=C(C)CCC=C(C)CCC=C(C)CCC=C(C)CCC=C(C)CCC=C(C)CCC=C(C)CCC=C(C)C)=C(C)C1=O
inactive: Potency [1] | Potency [2] | Potency [3] | Potency [5] | Potency [8] | Potency [9]

O=C(c1ccc(C=Cc2n[nH]c3ccccc23)cc1)N1CCNCC1
active: Potency [1] 0.469 µM | Potency [2] 0.935 µM | Potency [3] 0.935 µM | Potency [5] 0.935 µM | Potency [10] 0.166 µM

NC(=O)c1ccc(-c2nc(-c3ccc4c(c3)OCCO4)c(-c3ccccn3)[nH]2)cc1
inactive: Potency [1] | Potency [2] | Potency [3] | Potency [4] | Potency [5] | Potency [8] | Potency [10] | Potency [9] | activity (max response) [6] -9.07%

Nc1ccn([C@@H]2O[C@H](CO)[C@H](O)C2(F)F)c(=O)n1
active: Potency [1] 0.0833 µM | Potency [2] 0.0833 µM | Potency [3] 0.0833 µM | Potency [4] 0.0526 µM | Potency [5] 0.0743 µM | Potency [8] 0.0118 µM | Potency [9] 0.0059 µM

C[C@H](Cn1cnc2c(N)ncnc21)OCP(=O)(O)O
inactive: Potency [1] | Potency [2] | Potency [3] | Potency [4] | Potency [5] | Potency [8] | Potency [10] | Potency [9]

C=CC[N+]1([C@H]2C[C@H]3[C@@H]4CC[C@H]5C[C@H](O)[C@@H](N6CCOCC6)C[C@]5(C)[C@@H]4CC[C@]3(C)[C@H]2OC(C)=O)CCCC1
inactive: Potency [1] | Potency [2] | Potency [3] | Potency [4] | Potency [5] | Potency [8] | Potency [10] | Potency [9]

CC(C)(C)COc1ccc(-n2cc(C(=O)O)cn2)cc1C#N
inactive: Potency [1] | Potency [2] | Potency [4] | Potency [5] | Potency [8] | Potency [10] | Potency [9] | activity (max response) [6] 0.955% | Potency [7]

CCOC(=O)O[C@]1(C(=O)OCCl)CC[C@@H]2[C@H]3CCC4=CC(=O)C=C[C@]4(C)[C@@H]3[C@@H](O)C[C@@]21C
inactive: Potency [1] | Potency [2] | Potency [4] | Potency [5] | Potency [8] | Potency [10] | Potency [9]

CC(=O)NCCC(=O)N[C@@H](CCC(N)=O)C(=O)N[C@@H](CO)C(=O)N[C@@H](CCC(N)=O)C(=O)N[C@@H](CCC(N)=O)C(=O)N[C@H](C(=O)N[C@@H](Cc1ccccc1)C(=O)N[C@]1(C)CCCCCCC=CCCC[C@@](C)(C(=O)N[C@@H](CCC(N)=O)C(=O)N[C@@H](CC(N)=O)C(N)=O)NC(=O)[C@H](CC(C)C)NC(=O)[C@H](CC(C)C)NC(=O)[C@@H](CCCNC(=N)N)NC(=O)[C@H](Cc2c[nH]c3ccccc23)NC(=O)[C@H](CC(C)C)NC(=O)[C@H](CC(N)=O)NC1=O)[C@H](C)O
inactive: Potency [1] | Potency [2] | Potency [4] | Potency [5]
active: Potency [10] 0.833 µM | Potency [9] 2.64 µM | Potency [6] 28.2 µM

CNC(=O)c1cc(COc2nnc(Nc3ccc(Cl)cc3)c3ccoc23)ccn1
inactive: Potency [1] | Potency [2] | Potency [3] | Potency [4] | Potency [5] | activity (max response) [6] -21.4%
active: Potency [8] 16.6 µM | Potency [7] 12.6 µM

COc1ccc(-c2coc3cc(O)cc(O)c3c2=O)cc1
active: Potency [6] 31.6 µM | Potency [7] 28.2 µM
inactive: Potency [1] | Potency [2] | Potency [4] | Potency [5] | Potency [10] | Potency [9]

CC(C(C)N1CC(=O)NC(=O)C1)N1CC(=O)NC(=O)C1 (configuration not stated)
inactive: Potency [1] | Potency [2] | activity (max response) [6] 12.5% | Potency [7]
active: Potency [3] 13.2 µM | Potency [5] 1.66 µM

COc1ccc2nc(S(=O)Cc3ncc(C)c(OC)c3C)[nH]c2c1 (configuration not stated)
inactive: Potency [1] | Potency [2] | Potency [3] | Potency [4] | Potency [5] | Potency [8] | Potency [10] | Potency [9] | activity (max response) [6] -12.3% | Potency [7]

COc1ccccc1N1CCN(CCN(C(=O)C2CCCCC2)c2ccccn2)CC1
inactive: Potency [1] | Potency [2] | Potency [3] | Potency [4] | Potency [5] | Potency [8] | Potency [10] | Potency [9] | Potency [7]

Clc1ccc(-c2nc3sccn3c2C=NOCc2ccc(Cl)c(Cl)c2)cc1
inactive: Potency [1] | Potency [2] | Potency [3] | Potency [4] | Potency [8] | Potency [10] | Potency [9]
